# Reference: PubChem BioAssay (NCATS)
# Values joined by “and” are separate entries in the source; they are usually repeats but may differ in a detail not shown here. Identical values can stand only once. Records with an inconclusive call do not appear. Active and inactive are the calls of the source. Unless noted, the call rests on the fitted dose curve; in most records, active means well fitted curve in the direction sought with a large enough effect; inconclusive means small, poorly fitted or top-dose-only effect, or another doubt; inactive means no such curve, though single readings can be large; an effect the other way counts as inactive or inconclusive.
# Experiments:
# [1] = P-glycoprotein substrates identified in KB-8-5-11 adenocarcinoma cell line, qHTS therapeutic library screen (AID 1346987); further: nearly all actives have a fitted effect of over 65% in size; further: potency means the concentration at half of the fitted maximal effect
# Outline: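 KB-8-5-11: colchicine-selected sub-line of KB-3-1 over-expressing P-gp; assay medium lacked colchicine. 72 h drug exposure at 37 degree C, CellTiter-Glo.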
# [2] = Primary qHTS for inhibitors of nuclear receptor binding SET domain protein 2 (NSD2) in an isogenic RCH-ACV NSD2 p.E1099K mutant (9B) (AID 1645876); further: nearly all actives have a fitted effect of over 70% in size; further: potency means the concentration at half of the fitted maximal effect
# [3] = Primary qHTS for inhibitors of nuclear receptor binding SET domain protein 2 (NSD2) in an RCH-ACV wild type WT cells (2C) (AID 1645877); further: nearly all actives have a fitted effect of over 70% in size; further: potency means the concentration at half of the fitted maximal effect
# [4] = target: Glutathione peroxidase 1 (Homo sapiens) (UniProt P07203); assay: Primary qHTS Assay for Inhibitors of Recombinant Selenoprotein Glutathione Peroxidase 1 (GPX1) (AID 1845191); further: nearly all actives have a fitted effect of over 65% in size; further: potency means the concentration at half of the fitted maximal effect
# Outline: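 10 nM GPX1 + cpd, 30 min RT; start w/ 1 mM GSH, 0.5 mM cumene hydroperoxide, 0.5 mM NADPH, 100 nM GR, 0.01% BSA; buffer 50 mM Tris-HCl pH 7.5, 2 mM EDTA, 150 mM NaCl; Fl 340/450, 0 & 15 min.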
# [5] = target: Phospholipid hydroperoxide glutathione peroxidase GPX4 (Homo sapiens) (UniProt P36969); assay: Primary qHTS Assay for Inhibitors of Recombinant Selenoprotein Glutathione Peroxidase 4 (GPX4) (AID 1845192); settings: outcome: dose series up to 50 µM unless noted; further: nearly all actives have a fitted effect of over 65% in size; further: potency means the concentration at half of the fitted maximal effect
# Outline: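 NADPH consumption, followed by fluorescence at 340/450 nm between 0 and 15 min, reports GPX4 activity via coupled glutathione reductase (100 nM). Enzyme 200 nM was pre-exposed to compound 30 min; 0.5 mM cumene hydroperoxide and 1 mM GSH served as substrates.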
# [6] = qHTS drug screen for cell cycle checkpoint inhibitors in PARPi-resistant BRCA-mutant ovarian cancer cell lines. (AID 1963452; calls by dose curve; further: potency means the concentration at half of the fitted maximal effect); settings: PEO1/OlaR viability, CellTiter-Glo luminescence, 96 h; for Z-AUC: stronger effect = lower value
# Outline: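 PEO1, PEO4 and PEO1/OlaR ovarian cancer cells, 600 per well, exposed 96 h at 37C to a dilution series. Viability read by CellTiter-Glo luminescence, normalized to DMSO and empty wells; activity summarized as Z-AUC.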
# [7] = target: Calcium and integrin-binding protein 1 (Homo sapiens) (UniProt Q99828); assay: Primary qHTS for Identification of Calcium Integrin Binding Protein 1 (CIB1) Competitor (AID 1508620);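 further: GST tagged CIB1 binding a fluorescein labelled alphaIIb integrin peptide tracer; top concentration of the series differs between compounds; on the % scale 0 is the no-effect control and ±100 the full control effect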
# Outline: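 CIB1-GST (1 uM final) and compound incubated 15 min at room temperature before adding FITC-alphaIIb peptide tracer (100 nM final). Competition for binding read by fluorescence polarization (ex 480, em 540) after another 15 min at room temperature.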
# [8] = measured here: PEO1 parental Z-AUC
# Sequence of Glutathione peroxidase 1 (Homo sapiens) (P07203 whole entry, looked up): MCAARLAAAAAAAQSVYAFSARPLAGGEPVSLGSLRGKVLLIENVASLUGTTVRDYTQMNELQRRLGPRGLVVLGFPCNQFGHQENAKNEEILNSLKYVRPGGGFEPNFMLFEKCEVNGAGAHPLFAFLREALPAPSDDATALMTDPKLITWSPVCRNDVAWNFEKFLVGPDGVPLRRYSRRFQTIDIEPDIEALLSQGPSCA
# Sequence of Phospholipid hydroperoxide glutathione peroxidase GPX4 (Homo sapiens) (P36969 whole entry, looked up): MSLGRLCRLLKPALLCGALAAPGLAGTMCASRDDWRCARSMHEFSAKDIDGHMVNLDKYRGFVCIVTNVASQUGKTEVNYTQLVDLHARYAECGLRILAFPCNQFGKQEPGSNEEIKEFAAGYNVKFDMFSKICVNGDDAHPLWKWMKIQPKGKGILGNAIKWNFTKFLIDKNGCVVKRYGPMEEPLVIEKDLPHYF
# Sequence of Calcium and integrin-binding protein 1 (Homo sapiens) (Q99828 whole entry, looked up): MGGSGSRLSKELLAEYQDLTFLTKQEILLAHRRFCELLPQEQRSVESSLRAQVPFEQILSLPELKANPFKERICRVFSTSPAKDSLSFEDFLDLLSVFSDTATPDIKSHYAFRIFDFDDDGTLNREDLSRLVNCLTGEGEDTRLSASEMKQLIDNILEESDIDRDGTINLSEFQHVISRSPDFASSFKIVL
compound,measurement,setting,value
CC(C)C(N)C(=O)OCC(CO)OCn1cnc2c(=O)[nH]c(N)nc21 (stereo not given),Potency,[1],inactive
same,Potency,[2],inactive
same,Potency,[3],inactive
same,Potency,[4],inactive
same,Potency,[5],inactive
Nc1ncnc2c1c(I)cn2C1OC(CO)C(O)C1O (stereo not given),Potency,[1],2.31 µM (active)
same,Potency,[2],1.84 µM (active)
same,Potency,[3],1.03 µM (active)
same,Potency,[4],inactive
COc1cc(F)ccc1-c1ncnc(Nc2cccc(CS(C)(=N)=O)c2)n1 (stereo not given),Potency,[1],5.17 µM (active)
same,Potency,[2],0.525 µM (active)
same,Potency,[3],0.372 µM (active)
same,Potency,[4],inactive
same,Potency,[5],inactive
same,Z-AUC,[6],-0.906 (inactive)
same,Z-AUC,[6]; [8],-1.2
same,Z-AUC,[6]; measured here: PEO4 Z-AUC,-0.831
CN1C/C=C/CCOc2cccc(c2)-c2ccnc(n2)Nc2cccc(c2)C1,Potency,[1],0.231 µM (active)
same,Potency,[2],0.092 µM (active)
same,Potency,[3],0.0731 µM (active)
same,Potency,[5],inactive
same,Potency,[6],0.549 µM (active)
same,Z-AUC,[6]; [8],-1.71
same,Z-AUC,[6]; measured here: PEO4 Z-AUC,-1.51
COC(=O)[C@]12CCC(C)(C)C[C@@H]1[C@@H]1C(=O)C=C3[C@]4(C)C=C(C#N)C(=O)C(C)(C)[C@@H]4CC[C@@]3(C)[C@]1(C)CC2,Potency,[1],1.46 µM (active)
CCCCCCCCCCCCCCCCSCC(COC)COP(=O)([O-])OCC[N+](C)(C)C (stereo not given),Potency,[1],inactive
C=CC(=O)Nc1cccc(C)c1Nc1ncc2cc(-c3c(Cl)c(OC)cc(OC)c3Cl)ccc2n1,Potency,[1],9.2 µM (active)
same,Potency,[2],3.66 µM (active)
same,Potency,[3],4.11 µM (active)
same,Potency,[4],inactive
same,Potency,[5],inactive
same,Z-AUC,[6],-0.505 (inactive)
same,Z-AUC,[6]; [8],-0.983
same,Z-AUC,[6]; measured here: PEO4 Z-AUC,-1.33
C#Cc1cccc(Nc2ncnc3cc(OC)c(OC)cc23)c1,Potency,[1],9.2 µM (active)
same,Potency,[2],14.6 µM (active)
same,Potency,[3],20.6 µM (active)
same,Potency,[4],inactive
CN(C)Cc1cccc(N=C(c2ccccc2)c2c(O)[nH]c3cc(C(N)=O)ccc23)c1,Potency,[1],inactive
same,Potency,[2],16.4 µM (active)
same,Potency,[3],inactive
same,Potency,[4],inactive
same,Potency,[5],inactive
same,Z-AUC,[6],0.325 (inactive)
same,Z-AUC,[6]; [8],0.627
same,Z-AUC,[6]; measured here: PEO4 Z-AUC,-0.143
C[C@@H]1N=C(N)NC(N(C)C)=N1,Potency,[1],inactive
same,Potency,[2],inactive
same,Potency,[3],inactive
same,Potency,[4],inactive
same,Potency,[5],inactive
CCCCCCCC[N+](C)(C)CCCCCCCC,Potency,[1],inactive
Cn1cc(C2=C(c3cn(CCCSC(=N)N)c4ccccc34)C(=O)NC2=O)c2ccccc21,Potency,[1],inactive
same,Potency,[2],1.46 µM (active)
same,Potency,[3],1.64 µM (active)
N[C@@H](C(=O)N[C@@H]1C(=O)N2C(C(=O)O)=C(CSc3cn[nH]n3)CS[C@H]12)c1ccc(O)cc1,Potency,[4],18 µM (active)
same,Potency,[5],inactive
C[N+]1(C)CCN(CC(O)(c2ccccc2)C2CCCCC2)CC1 (stereo not given),Potency,[4],inactive
CC1(C)N=C(N)N=C(N)N1c1ccc(Cl)cc1,Potency,[1],inactive
COc1cc(OC)cc(N(CCNC(C)C)c2ccc3ncc(-c4cnn(C)c4)nc3c2)c1,Potency,[1],18.4 µM (active)
same,Potency,[2],11.8 µM (active)
same,Potency,[4],inactive
same,Potency,[5],inactive
same,Z-AUC,[6],-0.272 (inactive)
same,Z-AUC,[6]; [8],-0.0954
same,Z-AUC,[6]; measured here: PEO4 Z-AUC,-0.145
COc1ccc(C(=O)Nc2sc3c(c2C(N)=O)CCCC3)cc1OC,Potency,[1],inactive
same,Potency,[2],inactive
same,Potency,[3],inactive
same,Potency,[4],inactive
NC(=O)c1sc(-c2ccsc2)cc1N,Potency,[1],inactive
same,Potency,[2],inactive
same,Potency,[3],inactive
same,Potency,[4],inactive
CN1CCC(c2c(O)cc(O)c3c(=O)cc(-c4ccccc4Cl)oc23)C1CO (stereo not given),Potency,[1],5.17 µM (active)
same,Potency,[2],0.417 µM (active)
same,Potency,[3],0.332 µM (active)
same,Potency,[4],inactive
same,Potency,[5],inactive
N#C/C(=C(\N)Sc1ccc(N)cc1)c1ccccc1C(F)(F)F,Potency,[1],inactive
CC(C)=CCC/C(C)=C/CC/C(C)=C/CSc1ccccc1C(=O)O,Potency,[1],inactive
same,Potency,[2],inactive
same,Potency,[4],inactive
same,Potency,[5],16.1 µM (active)
NC(=O)c1nc(F)c[nH]c1=O,Potency,[1],inactive
same,Potency,[2],inactive
same,Potency,[3],inactive
same,Potency,[4],20.2 µM (active)
same,Potency,[5],9.04 µM (active) and 22.4 µM (active)
same,Z-AUC,[6],-0.413 (inactive)
same,Z-AUC,[6]; [8],-0.874
same,Z-AUC,[6]; measured here: PEO4 Z-AUC,-0.858
C#C[C@]1(OC(C)=O)CC[C@H]2[C@@H]3CCC4=CC(=O)CC[C@@H]4[C@H]3CC[C@@]21C,Potency,[1],3.66 µM (active)
same,Potency,[4],inactive
same,Potency,[5],inactive
NCCNCCN,Potency,[1],inactive
Clc1ccc2ncc(-c3cccc(NC4CCNC4)n3)n2c1 (stereo not given),Potency,[1],10.3 µM (active)
same,outcome,[7],inactive
same,Potency,[2],1.3 µM (active)
same,Potency,[3],1.16 µM (active)
same,Potency,[4],inactive
Cc1cc(N2CCOCC2)cc2[nH]c(-c3c(NCC(O)c4cccc(Cl)c4)cc[nH]c3=O)nc12 (stereo not given),Potency,[1],5.8 µM (active)
same,Potency,[2],1.64 µM (active)
same,Potency,[3],1.46 µM (active)
CC1CN(CC(=O)Nc2ccc3c(c2)Cc2cccc(-c4cc(=O)cc(N5CCOCC5)o4)c2S3)CC(C)O1 (stereo not given),Potency,[1],inactive
